Measurements as given in ChEMBL document CHEMBL3433997, “St. Jude Leishmania screening dataset” (2016).
Where “and” joins values, the source holds several entries; their conditions need not be identical. Identical values can stand only once.

Columns and labels:
Type in all cases: functional
[1] = target: Solute carrier family 2, facilitated glucose transporter member 1 (Homo sapiens) (UniProt P11166); assay: ST_JUDE_LEISH: Cytotoxicity at 2uM final concentration against transgenic Leishmania Mexicana promastigotes LmGLUT1 that are glucose transport deficient and complemented with the human glucose transporter GLUT1. Activity is measured by DNA content using SYBR green in vitro
Solute carrier family 2, facilitated glucose transporter member 1 (Homo sapiens), sequence (P11166 whole entry): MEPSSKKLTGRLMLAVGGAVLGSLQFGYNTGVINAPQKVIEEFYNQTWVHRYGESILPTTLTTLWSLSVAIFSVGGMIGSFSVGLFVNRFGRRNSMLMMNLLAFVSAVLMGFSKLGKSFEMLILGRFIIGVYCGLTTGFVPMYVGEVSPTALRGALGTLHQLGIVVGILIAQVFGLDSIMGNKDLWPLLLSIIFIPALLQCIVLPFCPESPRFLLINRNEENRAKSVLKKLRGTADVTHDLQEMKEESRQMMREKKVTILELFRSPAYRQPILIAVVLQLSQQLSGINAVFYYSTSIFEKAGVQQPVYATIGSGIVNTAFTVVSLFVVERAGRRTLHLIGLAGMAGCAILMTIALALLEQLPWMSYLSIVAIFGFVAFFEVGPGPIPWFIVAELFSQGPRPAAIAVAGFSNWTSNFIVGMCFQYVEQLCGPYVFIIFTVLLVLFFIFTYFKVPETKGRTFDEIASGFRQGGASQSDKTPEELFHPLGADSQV

[2] = target: Hexose transporter 1 (Plasmodium falciparum) (UniProt O97467); assay: ST_JUDE_LEISH: Cytotoxicity at 2uM final concentration against transgenic Leishmania Mexicana promastigotes LmPfHT that are glucose transport deficient and complemented with the Plasmodium falciparum hexose transporter. Activity is measured by DNA content using SYBR green in vitro
[3] = target: Glucose transporter (Leishmania mexicana) (UniProt O61059); assay: ST_JUDE_LEISH: Cytotoxicity at 2uM final concentration against transgenic Leishmania Mexicana promastigotes LmGT2 that are glucose transport deficient and complemented with the L. Mexicana glucose transporter 2. Activity is measured by DNA content using SYBR green in vitro

Question: Which inhibition [1] does the source give for `CC(C)N1CCC(NCc2ccc(-c3ccc(Cl)cc3)cc2)CC1` here?
Answer: 11.6%

Question: And the inhibition [2]?
Answer: 13.6%

Question: And the inhibition [3]?
Answer: 10.2%

Question: Which results are given for `CN(C)CC(O)C(c1ccccc1)c1ccc(Cl)cc1` (stereo not given)?
Answer: inhibition [1]: 5.17%; inhibition [2]: 1.04%; inhibition [3]: 0.76%

Question: Which results are given for `O=c1[nH]c2c(cc1CNC1CCCCC1)c(-c1cccc(F)c1)nn2-c1ccccc1`?
Answer: inhibition [1]: 1.69%; inhibition [2]: 0.38%; inhibition [3]: -3.71%

Question: Which inhibition [1] does the source give for `CC(C)CCN1CCCN(Cc2cccc(C(=O)Nc3ccc(C(C)(C)C)cc3)c2)CC1` here?
Answer: 3.18%

Question: And the inhibition [2]?
Answer: 0.18%

Question: What about the inhibition [3] of the same compound?
Answer: 2.78%

Question: What does the source list for `CS(=O)(=O)c1cccc(-c2cnc(N)c3cc(-c4cccc(F)c4)ccc23)c1`?
Answer: inhibition [1]: 1.57%; inhibition [2]: 1.63%; inhibition [3]: 0.94%

Question: Which results are given for `CC(=O)N(C)c1cccc(C(=O)Nc2cccc(-c3cccc(-c4nc5cc(C(F)(F)F)ccc5[nH]4)c3)c2)c1`?
Answer: inhibition [1]: 12.3%; inhibition [2]: 12%; inhibition [3]: 5.52%

Question: What does the source list for `O=C(Nc1ccccc1)N(Cc1ccccc1-c1cccc(CNCc2ccc3c(c2)OCO3)c1)C1CCN(Cc2ccccc2)CC1`?
Answer: inhibition [1]: -2.93%; inhibition [2]: -2.6%; inhibition [3]: -2.56%

Question: What does the source list for `CC(=O)Nc1nc(C(=O)Nc2ccc(-c3cccc(-c4nc5cc(C(F)(F)F)ccc5[nH]4)c3)cc2)cs1`?
Answer: inhibition [1]: 0.32%; inhibition [2]: 2.2%; inhibition [3]: 0.81%

Question: What does the source list for `O=C(COc1cccc([N+](=O)[O-])c1)Nc1ccc(-c2nc3ccccc3[nH]2)cc1`?
Answer: inhibition [1]: 1.62%; inhibition [2]: 2.12%; inhibition [3]: -1.82%

Question: For `COc1ccc2ncc(F)c(CCN3CC[C@@H](CNCc4cc5c(cn4)OCS5)C3)c2n1`, which inhibition [1] is on record?
Answer: 2.66%

Question: And the inhibition [2]?
Answer: 1.69%

Question: And the inhibition [3]?
Answer: -0.48%

Question: What does the source list for `O=C(Nc1ccc(OC(F)(F)F)cc1)NC1CCN(c2ccnc3ccccc23)CC1`?
Answer: inhibition [1]: 6.11%; inhibition [2]: 5.45%; inhibition [3]: -1.28%

Question: How did the inhibition [1] turn out when `CCN(CCC1(c2ccc(Cl)c(Cl)c2)CN(C(=O)c2cc(OC)c(OC)c(OC)c2)CCO1)C1CC2c3ccccc3CC21` (stereo not given) was run?
Answer: -0.68%

Question: What about the inhibition [2] of the same compound?
Answer: 1.17%

Question: And the inhibition [3]?
Answer: -0.3%

Question: `COc1cc2c(cc1COc1ccccc1)CCN1Cc3cc(OC)c(OC)cc3CC21` (stereo not given) was tested. Which inhibition [1] did it give?
Answer: 1.91%

Question: What about the inhibition [2] of the same compound?
Answer: 0.8%

Question: What about the inhibition [3] of the same compound?
Answer: -6.12%

Question: `CC(O)C1CCCCN1C(=O)c1ccc(-c2ccc(-c3nc4ccccc4[nH]3)s2)cc1` (stereo not given) was tested. Which inhibition [1] did it give?
Answer: -1.19%

Question: And the inhibition [2]?
Answer: -3.15%

Question: What about the inhibition [3] of the same compound?
Answer: -1.69%

Question: What does the source list for `Cc1cc(=O)c(-c2ccc(Oc3cccc(C(F)(F)F)c3)cc2)c(C)[nH]1`?
Answer: inhibition [1]: 0.14% and -4.84%; inhibition [2]: 2% and 2.11%; inhibition [3]: 1.32% and -2.73%

Question: With `N#Cc1ccnc(-c2ccc(CNC3CCN(CC4Cn5c(=O)ccc6ccc(F)c4c65)CC3)cc2)c1` (stereo not given) as the compound, how does the inhibition [1] read?
Answer: 9.83%

Question: What about the inhibition [2] of the same compound?
Answer: 8.44%

Question: And the inhibition [3]?
Answer: 4.88%

Question: What does the source list for `NC1CCN(c2nc(NCCCc3ccc(O)cc3)nc(NCc3ccccc3-c3ccccc3)n2)CC1`?
Answer: inhibition [1]: 0.77%; inhibition [2]: 0.01%; inhibition [3]: 1.09%

Question: How did the inhibition [1] turn out when `CC[C@H](N/C(=N\c1ccc(-c2ccccc2)cc1)Nc1ccc(C#N)cc1O)c1ccccc1` was run?
Answer: 4.55%

Question: And the inhibition [2]?
Answer: 3.4%

Question: And the inhibition [3]?
Answer: 2.55%

Question: Which results are given for `O=C(/C=C/c1ccc(Cl)c(Cl)c1)NCCCCCN1CCC(NC(=O)Nc2ccccc2Cl)CC1`?
Answer: inhibition [1]: 0.63%; inhibition [2]: 0.55%; inhibition [3]: 0.27%

Question: How did the inhibition [1] turn out when `O=C(NC1CCCCC1)c1ccc(O)c(-c2cccc(C(F)(F)F)c2)c1` was run?
Answer: 2.06%

Question: What about the inhibition [2] of the same compound?
Answer: 2%

Question: And the inhibition [3]?
Answer: 1.27%

Question: Which results are given for `O=C(CSc1nn(-c2ccccc2)c(=S)s1)c1c[nH]c2ccccc12`?
Answer: inhibition [1]: 2.16%; inhibition [2]: 2.64%; inhibition [3]: 2.3%

Question: With `Cc1c(-c2cccc(CNCCc3ccc(Cl)cc3)c2)cnc(N)c1C` as the compound, how does the inhibition [1] read?
Answer: -3.87%

Question: What about the inhibition [2] of the same compound?
Answer: -2.81%

Question: And the inhibition [3]?
Answer: -1.41%

Question: `CCC(CC)n1c(C)cc2c3c(N)nc(N)nc3ccc21` was tested. Which inhibition [1] did it give?
Answer: 89.4%

Question: What about the inhibition [2] of the same compound?
Answer: 90%

Question: What about the inhibition [3] of the same compound?
Answer: 70.8%

Question: What does the source list for `CC(C)(CC1CCCCC1)NC(=O)[C@H](CC1CCCCC1)Nc1ccc(C#N)c2ccccc12`?
Answer: inhibition [1]: 1.82%; inhibition [2]: 1.4%; inhibition [3]: -1.9%

Question: How did the inhibition [1] turn out when `CN1CCCc2ccc(NC(=O)c3cnc(-c4ccccc4)cn3)cc21` was run?
Answer: 0.24%

Question: And the inhibition [2]?
Answer: 0.87%

Question: What about the inhibition [3] of the same compound?
Answer: -0.23%

Question: For `CC[C@H]1CN2CCc3cc(OC)c(OC)cc3[C@@H]2C[C@@H]1CC1=NCCc2c1[nH]c1ccc(OCc3ccccc3)cc21`, which inhibition [1] is on record?
Answer: 0.63%

Question: And the inhibition [2]?
Answer: 0.59%

Question: And the inhibition [3]?
Answer: 2.89%

Question: How did the inhibition [1] turn out when `CCOc1ccc2c(=NN=Cc3cccc(OC)c3OC)cc(C)[nH]c2c1` was run?
Answer: 4.91%

Question: What about the inhibition [2] of the same compound?
Answer: 5.53%

Question: And the inhibition [3]?
Answer: 6%

Question: `CCCc1cc(C(=O)N[C@@H](Cc2ccccc2)[C@H](O)CNC2CCOCC2)c(F)c(N2CCCCS2(=O)=O)c1` was tested. Which inhibition [1] did it give?
Answer: 4.76%

Question: What about the inhibition [2] of the same compound?
Answer: 5.47%

Question: And the inhibition [3]?
Answer: 6.25%

Question: What does the source list for `O=C(Nc1ccc(F)c(F)c1)c1ccc(CN2CCCN(Cc3cccc(O)c3)CC2)cc1`?
Answer: inhibition [1]: 3.12%; inhibition [2]: 2.77%; inhibition [3]: 3.84%

Question: Which results are given for `COc1ccc(CNc2nccc3ccc(-c4ccc(N)nc4)cc23)cc1`?
Answer: inhibition [1]: -2.02%; inhibition [2]: -0.06%; inhibition [3]: -0.73%

Question: How did the inhibition [1] turn out when `CSc1ccc(CN2CCC(NC(=O)c3ccc(-c4cccc(Cl)c4)s3)CC2)cc1` was run?
Answer: 7.55%

Question: And the inhibition [2]?
Answer: 6.28%

Question: And the inhibition [3]?
Answer: 2.36%

Question: Which results are given for `OCCOCCNCc1cccc(C#Cc2cc3ncnc(Nc4ccc(OCc5cccc(F)c5)c(Cl)c4)c3s2)n1`?
Answer: inhibition [1]: -0.5%; inhibition [2]: 1.33%; inhibition [3]: 1.82%

Question: With `CN(C)CCC(O)C=C(c1ccc(Cl)cc1)c1ccc(Cl)cc1` (stereo not given) as the compound, how does the inhibition [1] read?
Answer: 9.31%

Question: And the inhibition [2]?
Answer: 7.5%

Question: What about the inhibition [3] of the same compound?
Answer: 4.86%

Question: With `Cc1cc(NCCC(=O)NCCOc2ccccc2)nc(NCc2ccccc2C)n1` as the compound, how does the inhibition [1] read?
Answer: 3.15%

Question: And the inhibition [2]?
Answer: 0.58%

Question: And the inhibition [3]?
Answer: 0.45%

Question: For `CC(C)(C)c1cc(NC(=O)c2ccc(Cl)c([N+](=O)[O-])c2)cc(C(C)(C)C)c1`, which inhibition [1] is on record?
Answer: 6.54%

Question: And the inhibition [2]?
Answer: 6.88%

Question: And the inhibition [3]?
Answer: 6.21%

Question: Which results are given for `Cc1cc(CN2CCCN(c3ccc4c(c3)CCN(Cc3ccc(-c5ncc[nH]5)cc3)CC4)CC2)n(C)n1`?
Answer: inhibition [1]: -0.3%; inhibition [2]: -1.47%; inhibition [3]: -3.2%

Question: For `CCCCCN1CCCCC(NS(=O)(=O)c2ccc(C(=O)Nc3ccc(C(F)(F)F)cc3)cc2)C1` (stereo not given), which inhibition [1] is on record?
Answer: 0.12%

Question: What about the inhibition [2] of the same compound?
Answer: 2.98%

Question: What about the inhibition [3] of the same compound?
Answer: -1.53%

Question: Which inhibition [1] does the source give for `Cn1c(Cc2ccccc2)nnc1Sc1ccc(C#N)c([N+](=O)[O-])c1` here?
Answer: 3.85%

Question: What about the inhibition [2] of the same compound?
Answer: 1.84%

Question: And the inhibition [3]?
Answer: -3.07%

Question: With `Cc1nc(C)c(-c2ccc(S(=O)(=O)c3ccc(Cl)cc3)cc2)c(O)c1Cl` as the compound, how does the inhibition [1] read?
Answer: 9.02%

Question: And the inhibition [2]?
Answer: 5.86%

Question: What about the inhibition [3] of the same compound?
Answer: 7.16%

Question: With `Cc1nc2nc(N)nc(N)c2c(C)c1Cc1cccc(C(F)(F)F)c1` as the compound, how does the inhibition [1] read?
Answer: -1.41%

Question: What about the inhibition [2] of the same compound?
Answer: -2.48%

Question: What about the inhibition [3] of the same compound?
Answer: -2.32%

Question: Which inhibition [1] does the source give for `N#Cc1ccc(CN2CCC(Oc3ccc(NC(=O)c4ccco4)cc3Cl)C2)cc1` (stereo not given) here?
Answer: 3.53%

Question: What about the inhibition [2] of the same compound?
Answer: 0.89%

Question: And the inhibition [3]?
Answer: -0.68%

Question: How did the inhibition [1] turn out when `COc1ccc(-c2ccc(NC(=O)c3ccc(C#N)cc3)cc2)cc1CN1CCNCC1` was run?
Answer: 10.9%

Question: And the inhibition [2]?
Answer: 7.81%

Question: What about the inhibition [3] of the same compound?
Answer: 5.48%

Question: For `O=C(CCc1c[nH]cn1)Nc1ccc(-c2cccc(-c3nc4ccccc4[nH]3)c2)cc1`, which inhibition [1] is on record?
Answer: 0.28%

Question: And the inhibition [2]?
Answer: 0.66%

Question: What about the inhibition [3] of the same compound?
Answer: 0.03%

Question: With `CN1CCN(Cc2ccc(-c3ccc4c(Nc5ccc(Oc6ccccc6)cc5)ccnc4c3)o2)CC1` as the compound, how does the inhibition [1] read?
Answer: -0.9%

Question: What about the inhibition [2] of the same compound?
Answer: -0.3%

Question: And the inhibition [3]?
Answer: 0.49%

Question: Which results are given for `CCN(CC)CCCC(C)Nc1ccnc2cc(C#N)ccc12` (stereo not given)?
Answer: inhibition [1]: -0.82%; inhibition [2]: -2.04%; inhibition [3]: -3.31%

Question: What does the source list for `O=S(=O)(c1csc2ccccc12)N(CCC(O)(C(F)(F)F)C(F)(F)F)Cc1cccc(O)c1`?
Answer: inhibition [1]: -1.82%; inhibition [2]: -2.19%; inhibition [3]: -4.98%

Question: `N#CC(c1cccc(Cl)c1)c1ccc2c(C(F)(F)F)cc(C(F)(F)F)nc2n1` (stereo not given) was tested. Which inhibition [1] did it give?
Answer: 9.02%

Question: What about the inhibition [2] of the same compound?
Answer: 7.47%

Question: What about the inhibition [3] of the same compound?
Answer: 6.02%

Question: Which results are given for `Clc1ccc(Cc2nc3ccccc3[nH]2)cc1Cl`?
Answer: inhibition [1]: 4.81%; inhibition [2]: 4.08%; inhibition [3]: 4.23%

Question: What does the source list for `Cc1cc(N[C@@H](Cc2ccccc2)C(=O)NCCc2ccccc2)nc(NCCOc2ccccc2)n1`?
Answer: inhibition [1]: 5.12%; inhibition [2]: 5.84%; inhibition [3]: 2.55%

Question: For `COc1cc2nc(NCCc3ccccc3)nc(NCc3ccc(C#N)cc3)c2cc1OC`, which inhibition [1] is on record?
Answer: 3.59%

Question: What about the inhibition [2] of the same compound?
Answer: 6.39%

Question: And the inhibition [3]?
Answer: 2.83%
